Among the data in PubChem BioAssay (EPA / NIEHS) are AC50 and outcome values, retold here.

Assay [1] addresses rat Neurokinin-1 Receptor (NK1), Tacr1 (gene 24807) (UniProt P14600). The experiment in a line: NVS_GPCR_rNK1: NovaScreen (NVS) G Protein-Coupled Receptor Assay for rat Neurokinin-1 Receptor (NK1) (AID 2283309). A digest of the protocol: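 Rat submaxillary gland membranes; radioligand displacement read by filter-based scintillation counting after 1 h. Primary screen in duplicate at 25 uM; actives retested in concentration series; loss of binding fitted versus DMSO.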

Assay [2] has as its target human Neonicotinoid receptor (NNR), CHRNA2 (gene 1135) (UniProt Q15822). The experiment in a line: NVS_LGIC_hNNR_NBungSens: NovaScreen (NVS) Ligand-Gated Ion Channel Assay for human Neonicotinoid receptor (NNR) (AID 2283313). A digest of the protocol: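 Radioligand displacement on human neuroblastoma membranes, 2 h, filter-based scintillation counting. Primary screen in duplicate at 25 uM; chemicals passing threshold (e.g. 30% inhibition) run singleton concentration-response to 50 uM; loss of binding fitted versus DMSO.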

Assay [3] addresses rat Neonicotinoid receptor (NNR), Chrna7 (gene 25302) (UniProt Q05941). The assay is described as follows: NVS_LGIC_rNNR_BungSens: NovaScreen (NVS) Ligand-Gated Ion Channel Assay for rat Neonicotinoid receptor (NNR) (AID 2283315). An outline of the steps:
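Radioligand displacement binding on rat cortical membranes, 2.5 h incubation, filtration and scintillation counting. Loss of specific binding fitted relative to DMSO.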

For assay [4], the target named is rat Opioid Receptor, Non-selective Binding, Oprm1 (gene 25601) (UniProt P33535). The experiment in a line: NVS_GPCR_rOpiate_NonSelective: NovaScreen (NVS) G Protein-Coupled Receptor Assay for rat Opioid Receptor, Non-selective Binding (AID 2283318). A digest of the protocol:
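Rat forebrain membranes, cell-free radioligand binding with filter-based scintillation counting, read 1.5 h after dosing. Primary screen in duplicate at 25 uM; actives retested in concentration series. Loss of signal versus DMSO baseline scored.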

A short description of assay [5]: NVS_IC_rCaDHPRCh_L: NovaScreen (NVS) Ion Channel Assay for rat Calcium Channel, Type L, Dihydropyridine Site (CaDHPRCh_L) (AID 2283320). A digest of the protocol: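 Radioligand binding to dihydropyridine site on rat cortical membranes, filter-based scintillation counting, 1 h after dosing. Screened in duplicate at 25 uM; actives rerun in concentration-response up to 50 uM. Loss of signal versus DMSO baseline.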

In assay [6] the target is Sodium channel protein type 1 subunit alpha (Rattus norvegicus) (UniProt P04774). The experiment in a line: NVS_IC_rNaCh_site2: NovaScreen (NVS) Ion Channel Assay for rat Sodium Channel, Site 2 (NaCh) (AID 2283322).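 Also: hit means loss of radioligand binding signal relative to DMSO so AC50 marks displacement.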 A digest of the protocol:
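Membranes: rat forebrain. Format: competitive radioligand displacement, filter separation, scintillation readout, 1 h exposure. Primary screen in duplicate at 25 uM; actives retested in concentration series.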

Assay [7] concerns the target rat Thyrotropin Releasing Hormone Receptor (TRH), Trhr (gene 25570) (UniProt Q01717). The experiment in a line: NVS_GPCR_rTRH: NovaScreen (NVS) G Protein-Coupled Receptor Assay for rat Thyrotropin Releasing Hormone Receptor (TRH) (AID 2283329).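 Also: hit means lower bound tracer signal versus DMSO baseline.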 An outline of the steps:
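Competitive radioligand binding on rat forebrain membrane preparations, with filtration and scintillation readout after 4 h. Primary testing in duplicate at 25 uM; actives confirmed in concentration-response. DMSO defined baseline.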

The target in assay [8] is human Serotonin, 5-Hydroxytryptamine Receptor 3 (5HT3), HTR3A (gene 3359) (UniProt P46098). The experiment in a line: NVS_LGIC_h5HT3: NovaScreen (NVS) Ligand-Gated Ion Channel Assay for human Serotonin, 5-Hydroxytryptamine Receptor 3 (5HT3) (AID 2283325). An outline of the steps:
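Radioligand displacement binding to human 5-HT3 from HEK293 membranes, read by filter-based scintillation counting after 1 h. Screen at 25 uM in duplicate; chemicals passing threshold were retested in concentration-response up to 50 uM.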

Assay [9] concerns the target rat Somatostatin Receptor (SST), Sstr1 (gene 25033) (UniProt P28646). The assay is described as follows: NVS_GPCR_rSST: NovaScreen (NVS) G Protein-Coupled Receptor Assay for rat Somatostatin Receptor (SST) (AID 2283314). A digest of the protocol: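 Rat forebrain membranes; radioligand displacement read by filter-based scintillation counting 1 h after dosing. Primary screen in duplicate at 25 uM. Actives (e.g., 30% inhibition) were rerun as concentration-response to 50 uM max and fitted against DMSO.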

The target in assay [10] is Voltage-dependent N-type calcium channel subunit alpha-1B (Rattus norvegicus) (UniProt Q02294). The assay is described as follows: NVS_IC_rCaChN: NovaScreen (NVS) Ion Channel Assay for rat Calcium Channel, Type N (CaChN) (AID 2283317).
Assay [11] has as its target rat Glutamate Metabotropic Receptor 5 (MGluR5), Grm5 (gene 24418) (UniProt P31424). The experiment in a line: NVS_GPCR_rmMGluR5: NovaScreen (NVS) G Protein-Coupled Receptor Assay for rat Glutamate Metabotropic Receptor 5 (MGluR5) (AID 2283307). An outline of the steps: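 Rat whole-brain membrane preparation; filter-based radioligand binding read by scintillation counting, 1.5 h after dosing. Single-point screen at 25 uM in duplicate; hits over threshold (e.g. 30% inhibition) retested in concentration-response up to 50 uM; loss of signal vs DMSO.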

The target of assay [12] is rat Neurokinin-3 Receptor (NK3), Tacr3 (gene 24808) (UniProt P16177). The experiment in a line: NVS_GPCR_rNK3: NovaScreen (NVS) G Protein-Coupled Receptor Assay for rat Neurokinin-3 Receptor (NK3) (AID 2283310). An outline of the steps: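 Rat cortical membranes; radioligand binding with filtration and scintillation counting, 2 h after dosing. Primary screen in duplicate at 25 uM, then concentration-response up to 50 uM; loss of binding signal relative to DMSO.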

The target in assay [13] is rat Opioid Receptor, Non-selective Sodium (Na+) Binding, Oprm1 (gene 25601) (UniProt P33535). The experiment in a line: NVS_GPCR_rOpiate_NonSelectiveNa: NovaScreen (NVS) G Protein-Coupled Receptor Assay for rat Opioid Receptor, Non-selective Sodium (Na+) Binding (AID 2283311). An outline of the steps: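 Rat forebrain membranes, radioligand displacement with filter scintillation counting, 1.5 h incubation. Screened in duplicate at 25 µM; hits then run in concentration-response up to 50 µM; loss of binding fitted versus DMSO.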

For assay [14], the target named is rat Glutamate, AMPA Site (AMPA), Gria1 (gene 50592) (UniProt P19490). The experiment in a line: NVS_LGIC_rAMPA: NovaScreen (NVS) Ligand-Gated Ion Channel Assay for rat Glutamate, AMPA Site (AMPA) (AID 2283324). An outline of the steps: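 Rat forebrain membranes; radioligand binding read 1 h after dosing by filtration and scintillation counting. Duplicate single-point screen at 25 uM, then concentration-response to 50 uM for threshold hits (e.g. 30% inhibition); loss of signal vs DMSO.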

Records with an inconclusive call do not appear. The source made the active and inactive calls. The calls were made as follows: active = hit-call score of the fitted dose curve at least 0.9, where 1 is the maximum; inconclusive = response in the unintended direction; inactive = score below 0.9.

Chain of rat Thyrotropin Releasing Hormone Receptor (TRH), Trhr (gene 25570) (Q01717 whole entry, looked up): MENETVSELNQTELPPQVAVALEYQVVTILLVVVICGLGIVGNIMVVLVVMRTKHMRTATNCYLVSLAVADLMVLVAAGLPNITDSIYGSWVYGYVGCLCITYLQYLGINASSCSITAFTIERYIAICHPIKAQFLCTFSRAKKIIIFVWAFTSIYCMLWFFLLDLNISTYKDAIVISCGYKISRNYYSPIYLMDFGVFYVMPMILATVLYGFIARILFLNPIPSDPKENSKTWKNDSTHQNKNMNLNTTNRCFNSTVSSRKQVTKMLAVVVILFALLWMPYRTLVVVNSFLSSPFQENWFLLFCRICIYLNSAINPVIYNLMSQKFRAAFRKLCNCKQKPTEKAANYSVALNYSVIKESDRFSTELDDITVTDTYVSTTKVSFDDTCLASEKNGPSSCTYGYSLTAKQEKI
Chain of rat Opioid Receptor, Non-selective Binding, Oprm1 (gene 25601) (P33535 whole entry, looked up): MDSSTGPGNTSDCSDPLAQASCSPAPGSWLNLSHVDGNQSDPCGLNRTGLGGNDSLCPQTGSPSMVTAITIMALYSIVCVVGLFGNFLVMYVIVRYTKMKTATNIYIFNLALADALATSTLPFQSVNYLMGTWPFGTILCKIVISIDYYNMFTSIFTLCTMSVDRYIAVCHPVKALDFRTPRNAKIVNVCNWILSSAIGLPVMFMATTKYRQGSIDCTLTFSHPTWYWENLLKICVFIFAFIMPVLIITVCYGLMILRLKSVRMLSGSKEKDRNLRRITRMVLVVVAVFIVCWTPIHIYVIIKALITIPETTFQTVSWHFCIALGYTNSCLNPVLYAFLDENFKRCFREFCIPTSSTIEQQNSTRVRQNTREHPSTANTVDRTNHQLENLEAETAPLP
Chain of rat Neonicotinoid receptor (NNR), Chrna7 (gene 25302) (Q05941 whole entry, looked up): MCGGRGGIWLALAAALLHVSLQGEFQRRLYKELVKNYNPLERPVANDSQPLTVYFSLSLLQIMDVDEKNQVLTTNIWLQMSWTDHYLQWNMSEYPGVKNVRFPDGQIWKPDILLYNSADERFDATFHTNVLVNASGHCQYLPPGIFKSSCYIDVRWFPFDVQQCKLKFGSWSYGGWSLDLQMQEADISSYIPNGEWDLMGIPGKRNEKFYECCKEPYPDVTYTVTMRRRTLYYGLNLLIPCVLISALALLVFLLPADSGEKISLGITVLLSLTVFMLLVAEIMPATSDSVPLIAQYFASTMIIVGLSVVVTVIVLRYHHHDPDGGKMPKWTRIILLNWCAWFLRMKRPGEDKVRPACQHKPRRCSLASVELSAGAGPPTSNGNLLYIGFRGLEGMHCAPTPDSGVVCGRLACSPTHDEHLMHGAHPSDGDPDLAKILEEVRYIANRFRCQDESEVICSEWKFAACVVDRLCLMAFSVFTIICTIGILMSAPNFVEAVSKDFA
Chain of rat Neurokinin-1 Receptor (NK1), Tacr1 (gene 24807) (P14600 whole entry, looked up): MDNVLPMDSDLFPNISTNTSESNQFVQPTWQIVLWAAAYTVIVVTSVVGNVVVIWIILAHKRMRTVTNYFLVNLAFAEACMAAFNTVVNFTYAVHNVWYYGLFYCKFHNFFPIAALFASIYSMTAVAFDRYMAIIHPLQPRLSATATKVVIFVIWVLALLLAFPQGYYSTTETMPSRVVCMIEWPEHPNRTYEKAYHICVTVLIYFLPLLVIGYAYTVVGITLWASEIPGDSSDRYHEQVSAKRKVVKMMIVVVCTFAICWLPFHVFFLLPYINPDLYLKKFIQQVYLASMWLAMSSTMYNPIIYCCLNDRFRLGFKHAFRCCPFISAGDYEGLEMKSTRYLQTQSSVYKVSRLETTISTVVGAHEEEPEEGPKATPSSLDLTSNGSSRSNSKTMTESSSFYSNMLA
Chain of rat Somatostatin Receptor (SST), Sstr1 (gene 25033) (P28646 whole entry, looked up): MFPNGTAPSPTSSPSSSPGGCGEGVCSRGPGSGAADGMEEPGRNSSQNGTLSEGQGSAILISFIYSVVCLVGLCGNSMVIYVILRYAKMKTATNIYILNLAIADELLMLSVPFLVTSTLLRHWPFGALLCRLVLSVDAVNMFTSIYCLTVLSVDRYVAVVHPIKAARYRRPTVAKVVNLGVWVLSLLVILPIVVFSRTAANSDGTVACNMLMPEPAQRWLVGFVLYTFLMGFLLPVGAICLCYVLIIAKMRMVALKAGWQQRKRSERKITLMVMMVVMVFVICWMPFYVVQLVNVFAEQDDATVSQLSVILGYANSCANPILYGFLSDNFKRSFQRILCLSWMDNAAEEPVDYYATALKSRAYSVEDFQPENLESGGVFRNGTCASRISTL
Chain of human Serotonin, 5-Hydroxytryptamine Receptor 3 (5HT3), HTR3A (gene 3359) (P46098 whole entry, looked up): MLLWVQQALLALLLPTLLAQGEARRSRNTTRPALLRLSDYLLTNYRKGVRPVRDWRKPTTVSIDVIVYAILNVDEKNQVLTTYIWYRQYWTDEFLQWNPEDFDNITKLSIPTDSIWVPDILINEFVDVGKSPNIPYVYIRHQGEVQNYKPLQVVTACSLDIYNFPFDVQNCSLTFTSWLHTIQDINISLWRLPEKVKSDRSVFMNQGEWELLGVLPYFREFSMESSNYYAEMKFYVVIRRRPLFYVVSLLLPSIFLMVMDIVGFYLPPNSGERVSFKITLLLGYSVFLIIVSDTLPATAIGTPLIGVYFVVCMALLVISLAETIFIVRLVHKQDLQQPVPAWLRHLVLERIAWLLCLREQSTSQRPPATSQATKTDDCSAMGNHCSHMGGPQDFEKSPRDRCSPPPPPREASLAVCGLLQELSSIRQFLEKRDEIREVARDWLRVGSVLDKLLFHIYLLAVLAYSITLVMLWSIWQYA
Chain of rat Neurokinin-3 Receptor (NK3), Tacr3 (gene 24808) (P16177 whole entry, looked up): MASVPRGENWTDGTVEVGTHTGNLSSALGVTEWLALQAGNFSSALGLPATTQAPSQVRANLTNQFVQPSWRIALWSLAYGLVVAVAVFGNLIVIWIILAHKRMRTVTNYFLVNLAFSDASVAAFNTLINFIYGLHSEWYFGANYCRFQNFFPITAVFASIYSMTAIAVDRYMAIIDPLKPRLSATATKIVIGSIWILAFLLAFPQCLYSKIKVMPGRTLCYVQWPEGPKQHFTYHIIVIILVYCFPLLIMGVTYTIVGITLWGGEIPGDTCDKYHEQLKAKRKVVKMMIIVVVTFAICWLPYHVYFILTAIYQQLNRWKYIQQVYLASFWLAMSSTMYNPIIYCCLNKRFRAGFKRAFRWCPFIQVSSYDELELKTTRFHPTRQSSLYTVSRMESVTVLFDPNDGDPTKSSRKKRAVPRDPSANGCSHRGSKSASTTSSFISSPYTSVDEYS
Chain of rat Glutamate Metabotropic Receptor 5 (MGluR5), Grm5 (gene 24418) (P31424 whole entry, looked up): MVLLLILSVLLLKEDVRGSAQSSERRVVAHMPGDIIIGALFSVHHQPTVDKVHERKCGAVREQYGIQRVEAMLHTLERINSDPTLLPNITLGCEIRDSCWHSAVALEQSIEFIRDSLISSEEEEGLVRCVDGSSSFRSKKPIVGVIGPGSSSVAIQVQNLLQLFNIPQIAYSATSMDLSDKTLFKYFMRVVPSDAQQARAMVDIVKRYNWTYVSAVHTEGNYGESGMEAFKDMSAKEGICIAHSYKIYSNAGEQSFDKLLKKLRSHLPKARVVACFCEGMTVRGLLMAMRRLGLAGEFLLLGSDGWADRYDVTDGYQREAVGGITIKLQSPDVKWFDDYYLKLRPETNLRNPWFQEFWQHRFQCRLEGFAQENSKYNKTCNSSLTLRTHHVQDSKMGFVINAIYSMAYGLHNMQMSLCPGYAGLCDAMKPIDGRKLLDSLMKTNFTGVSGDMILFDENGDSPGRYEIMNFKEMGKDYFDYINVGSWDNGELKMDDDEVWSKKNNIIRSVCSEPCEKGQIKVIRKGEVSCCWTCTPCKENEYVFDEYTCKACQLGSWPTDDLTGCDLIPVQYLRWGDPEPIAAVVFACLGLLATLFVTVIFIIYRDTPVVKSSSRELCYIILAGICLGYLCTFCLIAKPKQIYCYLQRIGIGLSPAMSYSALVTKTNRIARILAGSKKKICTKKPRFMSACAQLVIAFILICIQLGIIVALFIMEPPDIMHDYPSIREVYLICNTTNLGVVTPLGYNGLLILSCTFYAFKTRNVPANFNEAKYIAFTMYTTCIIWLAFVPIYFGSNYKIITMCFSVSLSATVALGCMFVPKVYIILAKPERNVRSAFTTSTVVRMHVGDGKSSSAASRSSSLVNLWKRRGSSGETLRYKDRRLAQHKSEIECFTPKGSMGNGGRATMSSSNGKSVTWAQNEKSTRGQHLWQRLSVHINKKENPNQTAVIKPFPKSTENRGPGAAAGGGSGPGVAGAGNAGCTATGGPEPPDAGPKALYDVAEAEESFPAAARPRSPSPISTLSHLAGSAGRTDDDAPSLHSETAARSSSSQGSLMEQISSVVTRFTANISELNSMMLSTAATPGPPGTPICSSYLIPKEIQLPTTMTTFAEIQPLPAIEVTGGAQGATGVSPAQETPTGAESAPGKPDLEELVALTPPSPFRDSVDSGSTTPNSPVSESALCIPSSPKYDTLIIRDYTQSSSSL
Chain of rat Opioid Receptor, Non-selective Sodium (Na+) Binding, Oprm1 (gene 25601) (P33535 whole entry, looked up): as the sequence (P33535 whole entry, looked up) above
Chain of human Neonicotinoid receptor (NNR), CHRNA2 (gene 1135) (Q15822 whole entry, looked up): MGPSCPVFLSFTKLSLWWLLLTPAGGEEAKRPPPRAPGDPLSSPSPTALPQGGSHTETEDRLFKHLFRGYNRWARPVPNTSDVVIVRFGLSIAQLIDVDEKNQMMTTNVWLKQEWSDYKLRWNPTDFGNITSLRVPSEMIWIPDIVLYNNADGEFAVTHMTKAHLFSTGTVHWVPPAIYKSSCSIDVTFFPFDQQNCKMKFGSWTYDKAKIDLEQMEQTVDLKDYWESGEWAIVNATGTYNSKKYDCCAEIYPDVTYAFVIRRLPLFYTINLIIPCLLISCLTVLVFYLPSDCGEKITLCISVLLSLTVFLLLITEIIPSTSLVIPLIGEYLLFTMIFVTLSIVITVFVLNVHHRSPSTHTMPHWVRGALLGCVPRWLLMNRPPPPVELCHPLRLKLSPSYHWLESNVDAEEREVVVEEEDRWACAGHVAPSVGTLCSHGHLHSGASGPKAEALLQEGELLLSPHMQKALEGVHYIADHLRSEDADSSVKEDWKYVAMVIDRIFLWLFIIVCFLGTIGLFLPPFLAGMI

With `CCN1CCC2(CC1)COc1cc3c(cc12)N(C(=O)c1ccc(-c2ccc(-c4nnc(C)o4)cc2C)cc1)CC3`, the half-maximal activity concentration (AC50) in assay [1] was 10.7 µM (active); in assay [2], 5.41 µM (active); in [3] it was 21.2 µM (active); in [5], 4.93 µM (active); in assay [6], 3.44 µM (active). In assay [4], the outcome was inactive.

For `COc1ccc(C=O)cc1`, in [7], the molecule was classed as inactive.

As for `O=C(OC1CCCCC1)c1ccccc1C(=O)OC1CCCCC1`, the molecule was classed as inactive in assay [7].

In the case of `CCSC(C)CC1CC(=O)C(C(CC)=NOC/C=C/Cl)=C(O)C1` (stereo not given), the outcome in assay [6] was inactive.

Take `CC(C)c1cccc(C(C)C)c1O`: in [7], the molecule was called inactive.

In the case of `O=C(O)C(F)(F)C(F)(F)C(F)(F)C(F)(F)C(F)(F)C(F)(F)C(F)(F)C(F)(F)C(F)(F)C(F)(F)F`, the outcome in assay [8] was inactive.

As to `NC(=S)Nc1ccccc1`, the AC50 in assay [6] was 0.569 µM (active).

As to `Cc1ccccc1N`, the half-maximal activity concentration (AC50) in assay [9] was 10.8 µM (active).

Regarding `C[C@]12CC[C@H](O)CC1=CC[C@@H]1[C@@H]2CC[C@]2(C)C(=O)CC[C@@H]12`, the molecule was classed as inactive in assay [7].

As for `O=c1[nH]c(=O)[nH]c(=O)[nH]1`, the outcome in [10], in assay [4] and in assay [7] was inactive.

In the case of `CC(=O)[O][Hg][c]1ccccc1`, in assay [11], the outcome was inactive. Moreover, the AC50 in [12] is 16.8 µM (active); in assay [13], 30 µM (active); in assay [9] it was 5.92 µM (active); in [4], 31.9 µM (active); in assay [5] it was 40.5 µM (active); in assay [14], 9.18 µM (active).

Take `C[C@@H]1C[C@@H]([C@H](O)CC2CC(=O)NC(=O)C2)C(=O)[C@@H](C)C1`: the outcome in assay [1] and in assay [3] was inactive.

With `CCNc1nc(NC(C)(C)C)nc(SC)n1`, the concentration at half-maximal activity (AC50) in assay [6] was 12.1 µM (active).

`Cc1ccc2ccccc2c1C`: the result in assay [7] was inactive.

`COc1cc2c(cc1OC)[C@@]13CCN4CC5=CCO[C@H]6CC(=O)N2[C@H]1[C@H]6[C@H]5C[C@H]43`: the half-maximal activity concentration (AC50) in [3] is 25 µM (active).

As for `COP(=O)(OC)O/C(=C\Cl)c1cc(Cl)c(Cl)cc1Cl`, the outcome in assay [7] was inactive.

For orientation: AC50 means the concentration giving half of the maximal activity seen.
